Experimental findings from PubChem BioAssay AID504652 (National Center for Advancing Translational Sciences (NCATS), 2011) are described below.

Where “and” joins values, the source holds several entries; their conditions need not be identical. Equal values may be shown once. Hit rate of the full screen: of about 360,000 compounds, about 11,000 (3.1%) were called active. Rule as the data show it: active = activity change below about -30%; inactive = the rest. For the sample, actives were picked, then their nearest neighbours and some compounds at random. Some compounds were tested as several samples or in several runs, with calls that do not always agree.
% is scaled to controls: 0 for no effect and ±100 for the full control effect.

D(1A) dopamine receptor (Homo sapiens), sequence (P21728 whole entry, looked up): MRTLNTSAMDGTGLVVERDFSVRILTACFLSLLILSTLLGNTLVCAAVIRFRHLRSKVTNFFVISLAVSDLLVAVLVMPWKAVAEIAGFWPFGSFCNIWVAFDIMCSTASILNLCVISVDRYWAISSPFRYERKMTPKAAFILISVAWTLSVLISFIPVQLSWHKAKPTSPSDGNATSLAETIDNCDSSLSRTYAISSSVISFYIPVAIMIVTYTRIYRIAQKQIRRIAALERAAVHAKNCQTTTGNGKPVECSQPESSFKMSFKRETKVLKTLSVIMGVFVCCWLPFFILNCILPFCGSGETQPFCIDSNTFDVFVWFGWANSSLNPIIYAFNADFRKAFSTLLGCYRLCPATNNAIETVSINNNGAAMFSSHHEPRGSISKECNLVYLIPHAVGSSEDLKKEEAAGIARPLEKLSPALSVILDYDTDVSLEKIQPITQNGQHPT

The target in this test is D(1A) dopamine receptor (Homo sapiens) (UniProt P21728). The test can be described thus: Antagonist of Human D 1 Dopamine Receptor: qHTS. Conditions: HEK293 TREx D1 cells, calcium flux, dopamine EC80; at 10 µM; stronger effect = lower value. A digest of the protocol:
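Antagonism measured as reduced calcium response to an EC80 dopamine addition following 180 s compound pre-read; cells were inducible HEK293 Trex D1 plated overnight at 30 C, read kinetically at 1 cycle/sec.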
Turning to `CCc1cccc(NC(=O)c2cnc(N3CCOCC3)c3ccccc23)c1`, the activity change, negative = inhibition is -4.31% (inactive).
The same measure for `O=S(=O)(Nc1cc(S(=O)(=O)N2CCOCC2)ccc1N1CCCC1)c1cccs1`: -6.97% (inactive); for `Cc1c(C)n(Cc2ccc(Cl)cc2)c2ccc(C(=O)N3CCN(c4ccccc4F)CC3)cc12`: -18.2% (inactive).
The same measure for `CCOc1ccc(C(=O)NC(=S)Nc2ccc(NC(=O)C(C)C)cc2)cc1[N+](=O)[O-]`: -38.8% (active); for `O=C(CSc1ccc(-c2ccccc2)nn1)NCC1CCCO1` (stereo not drawn): 5.37% (inactive); for `Cc1ccc(C(=O)Nc2nc(N)n(-c3ccccc3)n2)cc1`: -1.57% (inactive).
Turning to `Brc1ccc(-c2csc(N/N=C/c3cccnc3)n2)cc1`, the activity change, negative = inhibition was -16.3% (inactive).
The same measure for `Cc1ccc(C(=O)Nc2ccc(C(=O)O)cc2)cc1S(=O)(=O)Nc1ccccc1`: 1% (inactive).
The same measure for `CN1CCN(S(=O)(=O)c2cccc(C(=O)N3CCc4ccccc43)c2)CC1`: -0.291% (inactive).
With `Cc1cc(C(=O)COC(=O)C2CC2)c(C)n1-c1ccc(F)cc1`, the activity change, negative = inhibition was -6.5% (inactive).
The same measure for `CCCN(CCC)CCNC(=O)c1ccc2c(c1)NC(=O)C(CS(=O)(=O)Cc1cccc(Br)c1)N2` (stereo not drawn): -3.96% (inactive).
The same measure for `COc1ccc(-c2nn3c(-c4ccc(OC)cc4)nnc3c3ccccc23)cc1`: -13.1% (inactive).
The same measure for `O=C(CSc1nnc(SCc2ccc(F)cc2)s1)Nc1ccc(C(=O)O)cc1`: 6.86% (inactive); for `O=C(C1CCCN(S(=O)(=O)c2ccccc2)C1)N1CCN(c2ccc(F)cc2)CC1` (stereo not drawn): -43.7% (active).
Consider `CCOc1cc(C2C(C(=O)OC)=CN(C3CCCC3)C=C2C(=O)OC)cc(Br)c1O`, for which the activity change, negative = inhibition is -30.9% (active).
The same measure for `CC(=O)NCCn1c(SCC(=O)Nc2ccc(C)cc2)nc2ccccc2c1=O`: 1.17% (inactive) and -18.8% (inactive); for `COc1ccc(C2C(=O)N(C3CCCCCC3)CC(=O)N2CCc2ccc(Cl)cc2)cc1OC` (stereo not drawn): 6.57% (inactive).
The same measure for `Cc1cccc(N2CCN(S(=O)(=O)c3ccc(-c4cc(C)no4)s3)CC2C)c1` (stereo not drawn): -39.9% (active); for `O=C(O)c1ccc(/C=C2\SC(=S)N(NC(=O)c3ccc(Br)cc3)C2=O)cc1`: -2.74% (inactive); for `O=C(CSc1nccn1-c1ccc(F)cc1)Nc1cccc2ccccc12`: 43.1% (inactive).
The same measure for `O=C1Nc2cc(Cl)c(Cl)cc2N(O)N1c1ccccc1Cl`: -7.41% (inactive).
With `CCc1ccccc1NC(=O)Cn1c(=O)n(-c2cccc(C)c2)c(=O)c2c1c1cc(OC)ccc1n2C`, the activity change, negative = inhibition was -1.63% (inactive).
Take `O=C(CSc1ccccc1F)NC1CCS(=O)(=O)C1` (stereo not drawn): the activity change, negative = inhibition was 2.27% (inactive).
The same measure for `Cc1cc(C)nc(NC(=O)/C=C/c2ccc(Cl)cc2)n1`: 4.01% (inactive); for `O=C(CN1CCN(c2ccc(F)cc2)CC1)Nc1cccc(C(F)(F)F)c1`: -2.58% (inactive); for `Cc1ccc(S(=O)(=O)Nc2ccc3ncccc3c2)cc1`: -37.6% (active).
Take `COCC(C)NS(=O)(=O)c1ccc(N2CCCCS2(=O)=O)cc1` (stereo not drawn): the activity change, negative = inhibition is -32.2% (active).
The same measure for `CC(=O)c1c(C)n(-c2ccc(N(C)C)cc2)c2ccc(OCC(N)=O)cc12`: 4.08% (inactive); for `Cc1ccc(OC(=O)CSc2nnc(-c3cccs3)o2)cc1`: -6.25% (inactive).
The same measure for `COc1ccc(CNC(=O)c2ccc3c(O)c(S(=O)(=O)c4ccccc4)c(=O)[nH]c3c2)cc1`: 5.97% (inactive).
The same measure for `Cc1ccc2nc(COc3cccc(NC(=O)c4cccc(Cl)c4)c3)cc(=O)n2c1`: 3.14% (inactive); for `O=C(Nc1ccc(OC(F)(F)F)cc1)C1CCCN(S(=O)(=O)c2ccc(Br)s2)C1` (stereo not drawn): -19.1% (inactive); for `Cc1c(C(=O)N2CCOCC2)[nH]c2ccc(OCc3ccccc3)cc12`: -45.7% (active).
For `COc1cc(C(=O)NCCS(=O)(=O)N2CCN(c3ccccc3)CC2)cc(OC)c1OC`, the activity change, negative = inhibition was -13.9% (inactive).
As to `Cc1cc(Cl)c(S(=O)(=O)Nc2ccc3c(c2)OCCO3)cc1OCC(N)=O`, the activity change, negative = inhibition was -35.2% (active).
For `Cc1ccc(N(C(=O)Cc2cccs2)C(C(=O)NCC2CCCO2)c2ccncc2)cc1` (stereo not drawn), the activity change, negative = inhibition was -0.595% (inactive).
Take `CCc1ccccc1NC(=O)Cc1ccc(NC(=O)N2CCCCc3ccccc32)cc1`: the activity change, negative = inhibition is -2.99% (inactive).
On to `CC[C@@]12C(=O)N(c3ccccc3)C(=O)N1[C@H](c1ccc(Br)cc1)[C@@H]1C(=O)N(C(C)(C)C)C(=O)[C@@H]12`, for which the activity change, negative = inhibition is -1.44% (inactive).
For `COc1cccc2c1cc1c(=O)n(CC(=O)N3CCN(c4ccccc4)CC3)nc(C)n12`, the activity change, negative = inhibition is -3.55% (inactive).
`CCOc1cc(NC(=O)Nc2ccccc2)c(OCC)cc1NC(=O)CC`: the activity change, negative = inhibition is 0.545% (inactive).
In the case of `COc1ccc(O)c(C(=O)c2cnc3c(c2)c(-c2ccc(F)cc2)c(C#N)c(=O)n3C)c1`, the activity change, negative = inhibition was 0.727% (inactive).
The same measure for `Cc1oc2ncn(CC(C)C)c(=O)c2c1C(=O)N1CCN(c2ccccc2F)CC1`: -5.83% (inactive).
In the case of `Cc1cc2n(n1)C(c1cc(C(C)(C)C)c(O)cc1O)Nc1ccccc1-2` (stereo not drawn), the activity change, negative = inhibition is 0.223% (inactive).
For `COc1ccccc1NC(=O)c1oc2ccccc2c1NC(=O)COc1ccccc1OC`, the activity change, negative = inhibition was -10.7% (inactive).
The same measure for `O=c1onc(-c2c(F)cccc2F)n1-c1ccccc1Cl`: -36.4% (active).
The same measure for `COc1ccc(-n2ccnc(NCCc3ccc(Cl)cc3)c2=O)cc1OC`: -3.67% (inactive).
Consider `S=C(Nc1ccc(Br)cc1Cl)NC1CCN(Cc2ccccc2)CC1`, for which the activity change, negative = inhibition is -18.2% (inactive).
As to `COC(=O)C1(C)NC(c2ccc(C)cc2)C2C(=O)N(c3ccc(F)cc3)C(=O)C21` (stereo not drawn), the activity change, negative = inhibition was -8.61% (inactive).
The same measure for `CN(C)CCCN(C(=O)c1ccc(S(=O)(=O)N2CCCc3ccccc32)cc1)c1nc2ccc(F)cc2s1`: -31.4% (active).
The same measure for `Cc1ccc(-c2cn3c(n2)sc2cc(C(=O)NCCCc4ccccc4)ccc23)cc1`: 7% (inactive); for `COc1cc(NC(=O)c2cc(C3CC3)nc3c2c(C)nn3-c2ccccc2)cc(OC)c1`: 0.344% (inactive); for `COc1ccc(N2CCN(CCNC(=O)CCN3C(=O)COc4ccccc43)CC2)cc1`: 2.07% (inactive).
The same measure for `COc1ccc(C(=O)C2CCCN(S(=O)(=O)c3cccc(C)c3)C2)c(C)c1` (stereo not drawn): 2.24% (inactive); for `COc1ccc2c(Sc3ccc(C)cc3)c(C(=O)NC(C)c3ccccc3)[nH]c2c1` (stereo not drawn): -2.66% (inactive).
For `Cc1sc(C2C(C#N)=C(N)N(c3cccc(Cl)c3)C3=C2C(=O)CCC3)cc1CN1CCOCC1` (stereo not drawn), the activity change, negative = inhibition is -16.8% (inactive).
The same measure for `CCN(CC)CCNc1ncnc2c1cnn2-c1cc(Cl)ccc1C`: -31% (active); for `CC(=O)N1CCN(CC(=O)Nc2ccc(C)c(F)c2)CC1`: 1.94% (inactive).
The same measure for `Cc1c(Cl)cccc1NC(=O)N1CCN(C(=O)c2nsc3ccccc23)CC1`: -9.22% (inactive).
The same measure for `COc1ccc(-n2c(SCC(N)=O)nc3c(oc4ccccc43)c2=O)cc1`: 10.8% (inactive); for `O=C(CSc1cn(CC(=O)N2CCOCC2)c2ccccc12)Nc1ccccc1`: 11.6% (inactive); for `COC(=O)CCc1sc(Nc2ccc(Br)cc2)nc1-c1ccc(OC)cc1`: -33.1% (active).
For the compound `COc1ccccc1CNS(=O)(=O)c1ccc(C)cc1`, the activity change, negative = inhibition was -13.9% (inactive).
As to `COc1ccc(N(C)C(=O)C2CCN(S(=O)(=O)c3cc(Br)cc4c3N(C(C)=O)CC4)CC2)cc1`, the activity change, negative = inhibition was 6.85% (inactive).
Turning to `CC(C)C[C@H](NC(=O)C1CC(=O)N(c2ccc3c(c2)OCCO3)C1)C(=O)NC1CCCC1` (stereo partly drawn), the activity change, negative = inhibition is -44.1% (active).
On to `O=C(Cn1cc(SCc2ccccc2)c2ccccc21)N1CCCCC1`, for which the activity change, negative = inhibition is -7.17% (inactive).
As for `Cc1ccc2nc(SCC(=O)NC3CCCC3)[nH]c2c1`, the activity change, negative = inhibition is 1.64% (inactive).
`Cc1cccc(-c2nnc(SCC(=O)N3CCCc4ccccc43)o2)c1`: the activity change, negative = inhibition was -12.2% (inactive).
The same measure for `CC(=O)N1CCCc2cc(S(=O)(=O)N3CCCC(C(=O)N4CCN(c5cccc(Cl)c5)CC4)C3)ccc21` (stereo not drawn): -14.3% (inactive) and -32% (active); for `CCn1cc(CN2CCC(C(=O)Nc3cccc(-c4cccc(Cl)c4)c3)CC2)c(C)n1`: -1.32% (inactive); for `CCOc1ccc(C(=O)/C=C/c2cn(CC(O)CN3CCCCCC3)c3ccccc23)cc1` (stereo not drawn): -35% (active).
In the case of `CN(C)c1ccc(/C=C/C(=O)c2ccc(O)cc2)cc1[N+](=O)[O-]`, the activity change, negative = inhibition is -31.2% (active).
The same measure for `O=C(CNC(=O)c1ccc(Cl)cc1Cl)OC(C(=O)Nc1cc(C(F)(F)F)ccc1Cl)c1ccccc1` (stereo not drawn): 6.17% (inactive); for `Cc1nc(SCCOc2ccc(Cl)cc2)[nH]c(=O)c1Cc1ccccc1`: -8.51% (inactive).
The same measure for `COc1ccc(NC(=O)CCCN2C(=O)CCn3nc(-c4cn(C)c5ccccc45)cc32)cc1OC`: 16% (inactive).
Take `Cc1cc(C(=O)Nc2cccc(C(F)(F)F)c2)c2c(C)nn(-c3cccc(F)c3)c2n1`: the activity change, negative = inhibition is -34.4% (active).
The same measure for `COc1ccc(S(=O)(=O)NCCSc2nnnn2-c2ccccc2)cc1`: -6.65% (inactive); for `CC(Sc1nn(-c2ccc(Cl)cc2)c(=S)s1)C(=O)NCC1CCCO1` (stereo not drawn): -0.972% (inactive); for `CCOC(=O)c1cccc(NC(=O)C2CCCN(S(=O)(=O)c3cnc[nH]3)C2)c1` (stereo not drawn): -31.2% (active).
The same measure for `COc1cc(OC)c(OC)cc1/C=C/c1nc2cc3ccccc3cc2c(=O)n1-c1ccc(F)c(Cl)c1`: -0.661% (inactive); for `CCOc1ccccc1NC(=O)CCn1cnnn1`: -17.8% (inactive); for `O=C(Nc1nc2ccc(S(=O)(=O)N3CCCC3)cc2s1)C1CCCO1` (stereo not drawn): -41.4% (active).
The same measure for `CCC(C(=O)N1CCN(S(=O)(=O)c2sc(C(=O)O)c(C)c2C(=O)O)CC1)c1ccccc1` (stereo not drawn): -4.86% (inactive); for `COc1ccc(C(=O)c2c(C)oc3cc([N+](=O)[O-])c(O)c([N+](=O)[O-])c23)cc1`: 12.5% (inactive).
Regarding `COc1ccc(NC(=O)NCc2ccc3c(c2)OCO3)c(OC)c1`, the activity change, negative = inhibition was 2.8% (inactive).
The same measure for `CCc1ccc(S(=O)(=O)Nc2cc3c(C(=O)OCc4ccccc4)c(C)oc3c3ccccc23)cc1`: 7.58% (inactive); for `COC(=O)c1ccc(NC(=O)c2cccc3c2C(=O)N(C2CCCCC2)C3)cc1`: -12% (inactive); for `CCOC(=O)Cc1ccc(NC(=O)Nc2c[nH]c(=O)[nH]c2=O)cc1`: 0.423% (inactive).
In the case of `CCOc1ccc(Nc2oc(/C=C/c3ccc(F)cc3)nc2C#N)cc1`, the activity change, negative = inhibition is -2.32% (inactive).
